“And” between values parts separate entries of the source, which are not always exact repeats. Equal entries are not always repeated. Inconclusive results are not listed. Some compounds were tested as several samples or in several runs, with calls that do not always agree. The source made the active and inactive calls. Unless noted, the call rests on the fitted dose curve; in most records, active means well fitted curve in the direction sought with a large enough effect in the repeat runs; inconclusive means weak or mixed curves; inactive means no such curve, though single readings can be large; an effect the other way counts as inactive or inconclusive.

The values below come from PubChem BioAssay (Tox21).

Test [1] in a line: qHTS assay to identify small molecule agonists of the sonic hedgehog signaling (Shh) pathway (AID 1259368; calls by dose curve;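 further: NIH/3T3-derived 3T3Gli1-Luc cells carrying a stable Gli1-driven firefly luciferase reporter; series mostly up to about 92 µM; nearly all actives have a fitted effect of over 15% in size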). An outline of the steps: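 3T3Gli1-Luc (NIH/3T3 clone, stable Gli1-Luc); 4 hr pre-incubation, then cpd in DMSO 24 hr, 37 C/5% CO2; luciferase reagent 30 min RT; luminescence.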
(Quantitative high-throughput screening tests each substance at several concentrations.)

The nature of test [2]: qHTS assay to identify small molecule antagonists of the sonic hedgehog signaling (Shh) pathway (AID 1259369; calls by dose curve; further: nearly all actives have a fitted effect of over 45% in size). An outline of the steps: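 3T3Gli1-Luc, conditioned-medium-stimulated, 24hr cpd, 37C/5% CO2; Gli1-driven firefly Luc luminescence after 30min RT with luciferase reagent. Cells plated 4hr before cpd.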
The target of test [3] is Estrogen receptor beta (Homo sapiens) (UniProt Q92731). The test is described as follows: qHTS assay to identify small molecule agonists of the estrogen receptor beta (ER-beta) signaling pathway (AID 1259377; active means well fitted activation curve with a large enough effect in the signal ratio in the repeat runs, not every such curve was filed as active; the % refers to the signal ratio). In outline: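 Reporter cells (HEK293T, ER-beta-UAS-bla) receive compounds or DMSO after a 6 hr pre-incubation. They then incubate 16 hr at 37C/5% CO2, and fluorescence from LiveBLAzer B/G substrate is measured after 2 hours at room temperature.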
Chain of Estrogen receptor beta (Homo sapiens) (Q92731 whole entry, looked up): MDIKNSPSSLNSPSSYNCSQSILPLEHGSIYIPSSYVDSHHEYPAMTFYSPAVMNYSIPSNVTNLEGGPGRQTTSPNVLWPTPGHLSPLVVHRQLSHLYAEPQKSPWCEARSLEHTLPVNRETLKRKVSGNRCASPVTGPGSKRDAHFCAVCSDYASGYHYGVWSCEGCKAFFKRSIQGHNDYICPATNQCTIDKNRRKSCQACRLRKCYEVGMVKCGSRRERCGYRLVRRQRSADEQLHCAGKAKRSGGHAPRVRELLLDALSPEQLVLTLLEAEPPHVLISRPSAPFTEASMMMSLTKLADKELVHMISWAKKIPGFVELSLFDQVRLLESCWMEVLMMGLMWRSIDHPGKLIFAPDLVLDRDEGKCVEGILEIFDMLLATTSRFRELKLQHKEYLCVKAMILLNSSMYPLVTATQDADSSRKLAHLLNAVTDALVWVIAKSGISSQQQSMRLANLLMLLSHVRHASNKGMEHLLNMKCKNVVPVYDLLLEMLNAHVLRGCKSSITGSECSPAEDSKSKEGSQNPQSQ

The nature of test [4]: qHTS assay to identify small molecule agonists of the estrogen receptor beta (ER-beta) signaling pathway - cell viability counter screen (AID 1259380). Further: nearly all actives have a fitted effect of over 30% in size. Further: potency means the concentration at half of the fitted maximal effect. An outline of the steps:
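HEK293T ER-beta-UAS-bla; 2% CS-FBS; 6 hr pre-plate, 16 hr cpd at 37C/5% CO2; LiveBLAzer read first, then CellTiter-Glo 30 min RT, luminescence.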

Test [5] in a line: qHTS assay to identify small molecule antagonists of the estrogen receptor beta (ER-beta) signaling pathway - cell viability counter screen (AID 1259382). Further: nearly all actives have a fitted effect of over 55% in size. Further: potency means the concentration at half of the fitted maximal effect. In outline: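 Cells: ER-beta-UAS-bla HEK293T, 2,000/well, 2% CS-FBS, 6 hr settle. Cpd + E2 (1nM final), 16 hr, 37C/5% CO2. Bla FRET substrate 2 hr RT, then CellTiter-Glo 30 min RT, luminescence.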
Test [6] addresses Estrogen receptor (Homo sapiens) (UniProt P03372). As to the kind of experiment: qHTS assay to identify small molecule agonists of the estrogen receptor alpha (ER-alpha) signaling pathway in the presence of an antagonist (AID 1259383; calls by dose curve; further: top concentration of the series differs between compounds; nearly all actives have a fitted effect of over 15% in size). An outline of the steps: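 VM7Luc4E2, endog. ER-alpha + 4×ERE-luc; charcoal-stripped FBS, phenol red-free, 5 d; 24hr plating; +10.0nM ICI-182,780 (final); cpds 15 conc, 22hr, 37C/5% CO2; ONE-Glo luminescence.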

Test [7] is described as follows: qHTS assay to identify small molecule agonists of the estrogen receptor alpha (ER-alpha) signaling pathway in the presence of an antagonist - cell viability counter screen (AID 1259386).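 Further: series mostly up to about 92 µM; cells exposed to compounds for 22 h at 37 °C before the viability read; nearly all actives have a fitted effect of over 30% in size.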 In outline: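 VM7Luc4E2, stripped-serum pre-culture 5 d; 24hr plating; +ICI-182,780 10.0nM final; cpds 15 conc, 22hr, 37C/5% CO2; CellTiter-Fluor added at 21hr, fluorescence 1hr later.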

The target in test [8] is Progesterone receptor (Homo sapiens) (UniProt P06401). As to the kind of experiment: qHTS assay to identify small molecule agonists of the progesterone receptor (PR) signaling pathway (AID 1346784; calls by dose curve; further: nearly all actives have a fitted effect of over 30% in size). In outline: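 Reporter assay, GripTite PR-UAS-bla HEK 293T cells: 16 hr exposure to DMSO-dissolved compounds at 37C, 5% CO2, in steroid-depleted (2% charcoal-stripped FBS) medium; beta-lactamase measured by FRET fluorescence.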
Chain of Progesterone receptor (Homo sapiens) (P06401 whole entry, looked up): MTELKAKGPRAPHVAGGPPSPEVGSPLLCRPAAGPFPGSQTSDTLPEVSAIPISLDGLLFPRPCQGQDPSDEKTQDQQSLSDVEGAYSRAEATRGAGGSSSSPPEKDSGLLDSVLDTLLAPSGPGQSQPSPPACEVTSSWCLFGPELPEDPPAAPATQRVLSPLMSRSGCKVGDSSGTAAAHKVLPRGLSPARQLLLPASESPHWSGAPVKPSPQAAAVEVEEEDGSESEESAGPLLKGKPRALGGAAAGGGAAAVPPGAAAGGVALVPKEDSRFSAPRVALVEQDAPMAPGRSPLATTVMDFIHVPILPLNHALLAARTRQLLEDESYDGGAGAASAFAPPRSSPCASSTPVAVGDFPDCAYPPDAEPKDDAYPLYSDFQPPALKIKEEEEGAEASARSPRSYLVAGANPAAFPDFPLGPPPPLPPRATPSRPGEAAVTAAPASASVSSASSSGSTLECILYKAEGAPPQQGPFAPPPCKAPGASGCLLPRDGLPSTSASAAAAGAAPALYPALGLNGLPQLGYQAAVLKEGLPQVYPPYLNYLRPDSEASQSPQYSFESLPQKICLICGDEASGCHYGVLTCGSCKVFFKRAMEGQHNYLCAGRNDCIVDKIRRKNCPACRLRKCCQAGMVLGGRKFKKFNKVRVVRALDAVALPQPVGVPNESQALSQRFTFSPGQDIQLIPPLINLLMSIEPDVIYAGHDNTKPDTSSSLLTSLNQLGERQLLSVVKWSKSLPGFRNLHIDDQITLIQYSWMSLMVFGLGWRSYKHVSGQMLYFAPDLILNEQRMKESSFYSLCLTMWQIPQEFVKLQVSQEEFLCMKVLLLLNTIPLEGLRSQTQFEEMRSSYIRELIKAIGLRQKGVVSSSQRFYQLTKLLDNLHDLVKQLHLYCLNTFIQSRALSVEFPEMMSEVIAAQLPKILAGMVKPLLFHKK

Test [9] has the same target. As to the kind of experiment: qHTS assay to identify small molecule antagonists of the progesterone receptor (PR) signaling pathway (AID 1346795; active means well fitted inhibition curve with a large enough effect in the signal ratio in the repeat runs, not every such curve was filed as active; the % refers to the signal ratio; further: potency means the concentration at half of the fitted maximal effect). In outline: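 Stimulus R5020 at 1 nM final; cells HEK293T PR-UAS-bla; medium with 2% charcoal-stripped FBS; compound exposure 16 hr at 37C, 5% CO2; detection by FRET beta-lactamase substrate, 2 hr, room temperature.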
Test [10] can be described thus: qHTS assay to identify small molecule antagonists of the progesterone receptor (PR) signaling pathway - cell viability counter screen (AID 1346798). Further: series mostly up to about 92 µM; nearly all actives have a fitted effect of over 50% in size. An outline of the steps: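 In the same plates used for the beta-lactamase readout, cell viability of compound- and R5020-treated PR-UAS-bla HEK293T cells (16 hr, 37C) was assessed by CellTiter-Glo luminescence.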
The nature of test [11]: qHTS assay to identify small molecule agonists of the TGF-beta/Smad signaling pathway - cell viability counter screen (AID 1346829). Further: nearly all actives have a fitted effect of over 45% in size. Further: potency means the concentration at half of the fitted maximal effect. In outline: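 HEK 293T SBE-bla line, 5 hr compound exposure at 37 C, multiplexed CellTiter-Glo viability read by luminescence.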
A short description of test [12]: qHTS assay to identify small molecule agonists of the TGF-beta/Smad signaling pathway (AID 1346859; active means well fitted activation curve with a large enough effect in the signal ratio in the repeat runs, not every such curve was filed as active; the % refers to the signal ratio; further: series mostly up to about 77 µM). An outline of the steps: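 Screening used HEK 293T SBE-bla cells at 4,000/well. Test agents: 5 hr, 37 C. Detection: FRET substrate, 2 hr RT, then excitation 405 nm with emissions at 460 and 530 nm.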
The nature of test [13]: qHTS assay to identify small molecule agonists of the androgen receptor (AR) signaling pathway in the presence of an antagonist - cell viability counter screen (AID 1259379).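 Further: MDA-kb2 human breast cancer cells carrying an MMTV luciferase reporter; series mostly up to about 92 µM; nearly all actives have a fitted effect of over 25% in size.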 In outline:
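Cells: MDA-kb2 (MMTV-luc, AR and GR elements), 3,000/well, 5 hr settle. Added: nilutamide 3.0uM final, then compounds (15 conc.). Incubation: 16 hr, 37C, no CO2. Read-out: CellTiter-Fluor, 1 hr, fluorescence.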

Test [14] is described as follows: qHTS assay to identify small molecule agonists or antagonists of the thyroid stimulating hormone receptor (TSHR) signaling pathway - wild type cell line counter screen (AID 1259384; calls by dose curve). In outline: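 Wild-type Hek293 cells, 800/well, 18 h at 37C, then compound with Ro20-1724 for 30 min RT. cAMP by HTRF (cAMP-d2/anti-cAMP cryptate), 1 h RT, fluorescence read. 15 concentrations, triplicates.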

Test [15] addresses Thyrotropin receptor (Homo sapiens) (UniProt P16473). As to the kind of experiment: qHTS assay to identify small molecule antagonists of the thyroid stimulating hormone receptor (TSHR) signaling pathway (AID 1259385; calls by dose curve; further: nearly all actives have a fitted effect of over 20% in size). An outline of the steps: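 TSHR-HEK293 cells (800/well) plated 18 h, then compounds with Ro20-1724 and TSH at 1.5 ng/mL final, 30 min at room temperature. cAMP quantified by HTRF (cAMP-d2/anti-cAMP-cryptate, 1 h); 15 concentrations in triplicate.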

Test [16] in a line: qHTS assay to identify small molecule antagonists of the TGF-beta/Smad signaling pathway - cell viability counter screen (AID 1346824). Further: nearly all actives have a fitted effect of over 50% in size. In outline:
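SBE-bla HEK 293T cells, incubated overnight, then compound plus 0.25 ng/mL TGF-beta1 (stock added) for 5 hr at 37 C. Viability was read in the same wells by CellTiter-Glo luminescence after 30 min at room temperature.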

Test [17] addresses Thyrotropin-releasing hormone receptor (Homo sapiens) (UniProt P34981). The test is described as follows: qHTS assay to identify small molecule antagonists of the thyrotropin-releasing hormone receptor (TRHR) signaling pathway (AID 1346877; active means well fitted inhibition curve with a large enough effect in the repeat runs, not every such curve was filed as active; further: series mostly up to about 51 µM). In outline: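 Intracellular calcium fluorescence, read kinetically every second over 3 min, reports TRH-evoked signalling in HEK293 cells carrying TRHR. Test compounds were added 5 min ahead of a 1 nM TRH challenge.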

Test [18] in a line: qHTS assay to identify small molecule agonists of the progesterone receptor (PR) signaling pathway - cell viability counter screen (AID 1346799; calls by dose curve; further: nearly all actives have a fitted effect of over 45% in size). In outline:
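Multiplexed viability read: CellTiter-Glo luminescence, 30 min RT, following LiveBLAzer FRET measurement on PR-UAS-bla HEK293T cells exposed to compounds 16 hr.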

In test [19] the target is Estrogen receptor beta (Homo sapiens) (UniProt Q92731). As to the kind of experiment: qHTS assay to identify small molecule antagonists of the estrogen receptor beta (ER-beta) signaling pathway (AID 1259378; active means well fitted inhibition curve with a large enough effect in the signal ratio in the repeat runs, not every such curve was filed as active; the % refers to the signal ratio). In outline:
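ER-beta-UAS-bla HEK293T cells in 2% charcoal-stripped FBS medium treated with compound plus 1nM final 17-beta-estradiol for 16 hr at 37C. Beta-lactamase reporter read by FRET substrate fluorescence after 2 hours at room temperature.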

Test [20] deals with Androgen receptor (Homo sapiens) (UniProt P10275). As to the kind of experiment: qHTS assay to identify small molecule agonists of the androgen receptor (AR) signaling pathway in the presence of an antagonist (AID 1259381; calls by dose curve; further: nearly all actives have a fitted effect of over 15% in size). An outline of the steps:
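MDA-kb2 cells, 3,000/well, rested 5hr at 37C/0% CO2 → nilutamide 3.0uM final or buffer → compounds, 15 conc. → 16hr at 37C → ONE-Glo, 30min RT → luminescence.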

Chain of Thyrotropin receptor (Homo sapiens) (P16473 whole entry, looked up): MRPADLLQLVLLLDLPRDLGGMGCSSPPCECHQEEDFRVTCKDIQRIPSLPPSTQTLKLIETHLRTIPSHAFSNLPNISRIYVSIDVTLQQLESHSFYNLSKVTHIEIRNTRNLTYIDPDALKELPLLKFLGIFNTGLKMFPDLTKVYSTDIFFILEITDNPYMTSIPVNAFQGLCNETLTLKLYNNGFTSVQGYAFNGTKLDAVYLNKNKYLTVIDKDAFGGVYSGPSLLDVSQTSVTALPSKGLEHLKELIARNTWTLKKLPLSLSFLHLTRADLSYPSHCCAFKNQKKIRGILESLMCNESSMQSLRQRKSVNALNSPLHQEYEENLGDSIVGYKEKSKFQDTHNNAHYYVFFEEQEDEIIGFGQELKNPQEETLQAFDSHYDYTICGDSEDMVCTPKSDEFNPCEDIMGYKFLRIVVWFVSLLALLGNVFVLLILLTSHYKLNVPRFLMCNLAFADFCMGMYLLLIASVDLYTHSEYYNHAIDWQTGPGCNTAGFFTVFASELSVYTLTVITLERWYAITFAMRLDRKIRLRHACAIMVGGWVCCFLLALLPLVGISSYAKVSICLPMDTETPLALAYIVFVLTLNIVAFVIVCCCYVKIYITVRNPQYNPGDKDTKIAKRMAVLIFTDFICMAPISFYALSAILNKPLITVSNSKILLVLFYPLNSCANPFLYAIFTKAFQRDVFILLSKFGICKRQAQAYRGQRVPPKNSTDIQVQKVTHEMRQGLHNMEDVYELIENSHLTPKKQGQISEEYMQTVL
Chain of Thyrotropin-releasing hormone receptor (Homo sapiens) (P34981 whole entry, looked up): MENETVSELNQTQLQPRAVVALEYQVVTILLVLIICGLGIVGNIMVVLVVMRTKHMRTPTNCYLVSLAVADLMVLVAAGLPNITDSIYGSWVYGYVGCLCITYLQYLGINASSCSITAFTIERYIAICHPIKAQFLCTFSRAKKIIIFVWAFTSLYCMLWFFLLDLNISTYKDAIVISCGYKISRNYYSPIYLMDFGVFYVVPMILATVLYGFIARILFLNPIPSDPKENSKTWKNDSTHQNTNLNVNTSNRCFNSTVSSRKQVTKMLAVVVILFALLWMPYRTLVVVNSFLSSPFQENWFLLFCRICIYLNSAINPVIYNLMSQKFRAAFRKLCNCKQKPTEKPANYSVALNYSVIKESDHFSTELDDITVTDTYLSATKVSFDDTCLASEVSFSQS
Chain of Estrogen receptor (Homo sapiens) (P03372 whole entry, looked up): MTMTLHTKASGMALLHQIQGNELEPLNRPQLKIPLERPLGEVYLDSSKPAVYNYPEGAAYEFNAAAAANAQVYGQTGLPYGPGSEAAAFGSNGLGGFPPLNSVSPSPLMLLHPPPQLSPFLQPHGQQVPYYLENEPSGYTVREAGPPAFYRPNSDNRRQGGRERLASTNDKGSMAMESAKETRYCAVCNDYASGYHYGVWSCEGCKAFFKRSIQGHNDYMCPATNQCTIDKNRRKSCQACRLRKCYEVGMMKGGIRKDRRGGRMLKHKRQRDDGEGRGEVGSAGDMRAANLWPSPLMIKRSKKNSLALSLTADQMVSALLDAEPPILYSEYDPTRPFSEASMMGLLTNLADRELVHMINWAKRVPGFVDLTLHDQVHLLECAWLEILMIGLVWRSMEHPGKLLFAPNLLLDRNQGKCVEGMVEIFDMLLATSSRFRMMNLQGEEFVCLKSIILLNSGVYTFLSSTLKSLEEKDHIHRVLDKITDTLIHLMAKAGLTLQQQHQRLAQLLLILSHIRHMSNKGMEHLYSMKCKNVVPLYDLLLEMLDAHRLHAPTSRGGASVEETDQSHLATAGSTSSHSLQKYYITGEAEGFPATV
Chain of Androgen receptor (Homo sapiens) (P10275 whole entry, looked up): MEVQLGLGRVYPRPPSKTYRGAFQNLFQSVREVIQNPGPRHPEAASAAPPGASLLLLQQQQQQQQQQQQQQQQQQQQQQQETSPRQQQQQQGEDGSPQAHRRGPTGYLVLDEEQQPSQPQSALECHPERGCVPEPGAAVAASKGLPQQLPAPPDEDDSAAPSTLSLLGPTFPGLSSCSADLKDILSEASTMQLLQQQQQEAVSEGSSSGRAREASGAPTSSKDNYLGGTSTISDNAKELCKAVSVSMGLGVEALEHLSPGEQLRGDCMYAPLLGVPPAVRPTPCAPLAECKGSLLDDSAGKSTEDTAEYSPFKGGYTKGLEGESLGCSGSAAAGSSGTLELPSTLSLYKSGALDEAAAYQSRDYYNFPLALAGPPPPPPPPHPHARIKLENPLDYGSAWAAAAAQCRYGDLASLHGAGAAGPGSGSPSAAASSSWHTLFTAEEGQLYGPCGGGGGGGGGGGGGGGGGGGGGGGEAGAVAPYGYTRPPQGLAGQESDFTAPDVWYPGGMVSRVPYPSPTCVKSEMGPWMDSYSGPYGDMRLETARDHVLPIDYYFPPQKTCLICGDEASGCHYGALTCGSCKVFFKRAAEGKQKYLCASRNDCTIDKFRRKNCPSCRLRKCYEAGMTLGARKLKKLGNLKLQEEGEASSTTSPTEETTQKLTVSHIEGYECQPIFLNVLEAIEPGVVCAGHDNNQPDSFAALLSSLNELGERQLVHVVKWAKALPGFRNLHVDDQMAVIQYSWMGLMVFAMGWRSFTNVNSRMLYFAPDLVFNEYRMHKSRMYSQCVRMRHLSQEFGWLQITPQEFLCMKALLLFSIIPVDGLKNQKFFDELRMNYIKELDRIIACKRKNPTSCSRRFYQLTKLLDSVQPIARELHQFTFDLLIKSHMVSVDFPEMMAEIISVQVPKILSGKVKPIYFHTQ

As for `Cn1c([N+](=O)[O-])cnc1COC(N)=O`, the result in test [1] and in test [12] was inactive. Moreover, the Potency result in test [2], in [3], in [4], in [5], in test [6] and in [7] was “inactive” in each case. Moreover, the Potency entry in test [8], in [9], in test [10] and in test [11] was “inactive” throughout.
Take `CC[Si](OC(C)=O)(OC(C)=O)OC(C)=O`: the compound was classed as inactive in test [1], in test [14], in [15], in [12] and in test [17]. In addition, the Potency result in test [2], in test [13], in [4], in test [5], in [6] and in test [7] was “inactive” throughout. Moreover, the Potency entry in test [8], in [9], in test [10], in test [16] and in test [11] was “inactive” each time.
`c1ccc2ccccc2c1`: the compound was classed as inactive in test [1], in test [14], in [15], in [12] and in test [17]. Also, the Potency entry in [2], in [13], in [4], in test [5], in [6] and in test [7] was “inactive” in each case. Also, the Potency result in [8], in test [9], in [10], in test [18], in test [16] and in test [11] was “inactive” in each case.
Consider `c1ccc2[nH]cnc2c1`, for which the compound was called inactive in test [1], in test [12] and in [17]. The Potency entry in [2], in test [4], in [5], in test [7], in test [8] and in [9] was “inactive” each time. Also, the Potency entry in [16] and in test [11] was “inactive” each time.
Regarding `CCCCCCCCCCCCN`, the call in [1], in test [14], in test [15], in test [12] and in test [17] was inactive. Moreover, the Potency result in test [2], in test [13], in test [7], in test [8], in test [9] and in [10] was “inactive” in each case. The Potency entry in test [4] is “inactive and 30.6 µM (active)”; in [5] it was 54.5 µM (active) and inactive; in test [11], “inactive and 21.9 µM (active)”.
Take `Cc1cc(=O)[nH]c(C(C)C)n1`: the compound was called inactive in test [1], in test [14], in test [15], in test [12] and in test [17]. Besides, the Potency result in test [2], in [19], in test [13], in test [4], in test [20] and in test [5] was “inactive” in each case. Besides, the Potency entry in test [6], in test [7], in test [8], in [9], in [10] and in [16] was “inactive” throughout. In addition, the Potency entry in test [11] was “inactive”.
On to `O=S(=O)(Oc1ccc(Cl)cc1Cl)c1ccccc1`, for which the outcome in test [1], in test [14], in [15] and in test [12] was inactive. Further, the Potency result in [2], in test [4], in test [5], in [6], in test [7] and in [8] was “inactive” in each case. Moreover, the Potency result in test [10], in test [18], in test [16] and in test [11] was “inactive” throughout. Besides, the Potency in test [9] was 8.78 µM (active) and 12.2 µM (active).
